Read-outs that look alike come from different tables or passages of the source. Hit rate of the full screen: of about 13,000 compounds, about 3,200 (25%) showed an effect of 50% or more. Some of the results follow.
System: P. falciparum stage V gametocytes
Design: BacTiter-Glo ATP luminescence viability of purified stage V gametocytes in 384-well plates, per cent inhibition versus DMSO
Details: 48 h, 5 µM, inhibitor

Structure (SMILES)	% Inhibition [%]	% Inhibition (% Inhibition) [%]
Cc1nc2ccccc2c(=O)n1/N=C/c1ccccc1[N+](=O)[O-] [TCMDC-125512]	2.657	–
CC(Cc1ccc(S(=O)(=O)N(C(C)C)C(C)C)cc1)NCC(O)c1cccc(C(F)(F)F)c1 (stereo not drawn) [TCMDC-131526]	19.58	–
O=C(/C=C/c1ccc(Cl)c(Cl)c1)NCCCCCN1CCC(CCNC(=O)C2(c3ccc(Cl)cc3)CC2)CC1 [TCMDC-140000]	67.34	–
Cc1ccc(C)c(Cn2c(N3CCC(C(=O)NCc4cccs4)CC3)nc3ccccc32)c1 [TCMDC-124399]	-1.754	–
CCNC(=O)Nc1cccc(-c2ccc(-c3nc4cccc(C)c4[nH]3)s2)c1 [TCMDC-133169]	-0.5138	–
CCOc1ccc2nccc([C@@H](O)[C@@H]3C[C@@H]4CCN3C[C@@H]4CC)c2c1 [TCMDC-125547]	–	-52.19
CCCCc1ccc(CCNCCCCCCNCCc2ccc(O)c(O)c2)cc1 [TCMDC-131281]	122.8	–
O=C(Cn1c(CCc2cccc(F)c2F)cc(=O)c2ccccc21)N(Cc1ccc(-c2ccc(C(F)(F)F)cc2)cc1)C1CCN(CCO)CC1 [TCMDC-141226]	84.4	–
COc1ccc(N2CCN(CCCCNC(=O)c3ccc(NC(=O)c4ccc(Cl)c(Cl)c4)cc3)CC2)c(OC)c1 [TCMDC-138159]	58.71	–
N#Cc1ccc(-c2ccc(C(=O)NCCCCN3CC=C(c4ccc5c(c4OCC4CC4)CCCC5)CC3)cc2)cc1 [TCMDC-138756]	42.6	–
COc1ccc(Br)cc1/C=C/C(=O)Nc1ccc(C2CCCN(C)C2)cc1 (stereo not drawn) [TCMDC-133712]	9.818	–
O=C(Nc1ccc(Cl)cc1)Nc1nc2ccc([N+](=O)[O-])cc2[nH]1 [TCMDC-137530]	30.09	–
COc1ccc(CN2CCC(NCc3cccc([N+](=O)[O-])c3)CC2)cc1 [TCMDC-141201]	64.68	–
O=C(NC1CCCC1)c1cc2c(=O)n3ccccc3nc2nc1NCCc1ccccc1 [TCMDC-125350]	42.55	–
COc1ccc(-c2cc(-c3nc4ccc(CN)cc4[nH]3)c(=O)n(C)c2)cc1OC [TCMDC-135048]	18.44	–
CO/C(=C\C=C\c1cc2cc(Cl)c(Cl)cc2[nH]1)C(=O)NC1CC(C)N(C)C(C)C1 (stereo not drawn) [TCMDC-139085]	-67.29	–
Cc1noc(C)c1-c1ccc2c(Nc3ccccc3C(C)(C)C)c(C(=O)NCc3ccc4c(c3)OCO4)cnc2c1.Cl [TCMDC-136353]	56.26	–
CCSc1nnc(C2CCCN(CC(=O)Nc3cc(C(F)(F)F)ccc3Cl)C2)n1CC (stereo not drawn) [TCMDC-123540]	7.83	–
CC(=O)N(C)c1ccc(C(=O)Nc2cccc(-c3cccc(-c4nc5c(C)cccc5[nH]4)c3)c2)cc1 [TCMDC-136850]	-24.43	–
CN1CCCC1CCCOC(=O)c1ccc(N)cc1 (stereo not drawn) [TCMDC-131643]	-5.047	–
Cc1c(-c2cccc(C(C)(C)NCCCN3CCCCC3)c2)cnc(N)c1C [TCMDC-138284]	76.27	–
O=C(CSc1nccn1C1CCCCC1)Nc1cc(C(F)(F)F)ccc1Cl [TCMDC-124949]	15.12	–

Structure (SMILES)	% Inhibition [%]	% Inhibition (% Inhibition) [%]
Cc1cc(-c2ccnc(Nc3cccc(C#N)c3)n2)cc(C)c1O [TCMDC-133719]	-73.96	–
Cc1nc2nc(N)nc(N)c2c(C)c1Cc1ccccc1Br [TCMDC-137242]	-1.627	–
CCc1cc2c3c(N)nc(N)nc3ccc2n1CC [TCMDC-137851]	94.91	–
O=C(c1ccccc1)N(Cc1ccccc1-c1ccc(CNCCc2ccccc2)cc1)C1CCN(Cc2ccccc2)CC1 [TCMDC-140531]	62.45	–
COc1ccc2cc(C=NNc3nc4ccccc4[nH]3)c(Cl)nc2c1 [TCMDC-124889]	-71.34	–
CC(C)(C)c1ccc(CN2CCC(NC(=O)c3cc(-c4cccc(C(F)(F)F)c4)cs3)C2)cc1 (stereo not drawn) [TCMDC-134475]	53.3	–
COc1cc(F)c2ncc(Cl)c(C(O)CN3CCC(NC(=O)c4ccc5c(n4)NC(=O)CO5)CC3)c2c1 (stereo not drawn) [TCMDC-135912]	-16.65	–
CN(C)c1ccc(-c2csc(C(=O)NC3CCN(Cc4ccc(C(C)(C)C)cc4)C3)c2)cc1 (stereo not drawn) [TCMDC-134476]	63.77	–
CCC[C@@H]([C@@H](CC(C)C)C(=O)N[C@@H](CCCCNC(=O)OCc1ccccc1)C(=O)Nc1ncccn1)N(O)C=O [TCMDC-137323]	42.47	–
CCOC(=O)/C(=N\OC(C(=O)OC(C)(C)C)c1ccccc1)c1csc(NC(c2ccccc2)(c2ccccc2)c2ccccc2)n1 (stereo not drawn) [TCMDC-131980]	21.22	–
O=C(Nc1ccc(Cl)cc1)Nc1ccc(-c2cccc(-c3nc4ccccc4[nH]3)c2)cc1 [TCMDC-133187]	-14.37	–
CC(=O)Nc1cccc(C(=O)Nc2nc3ccc(-c4cc(=O)[nH]c(Nc5ccccc5Cl)n4)cc3[nH]2)c1 [TCMDC-135793]	-20.56	–
NC(N)=NC(=O)Nc1ccc(Cl)c(C(F)(F)F)c1 [TCMDC-137469]	-12.43	–
COc1cc([N+](=O)[O-])ccc1NC(=O)Nc1ccc(OC(F)(F)F)cc1 [TCMDC-125388]	60.01	–
C=C(C)C1CC=C(CN2CCCC(n3ccc4cc(NC(=O)c5ccco5)ccc43)CC2)CC1 (stereo not drawn) [TCMDC-135090]	-20.08	–
N=C(N)c1ccc(-c2cc3ccc(C(=N)N)cc3[nH]2)cc1 [TCMDC-123458]	53.3	–
CCC(C)(C)n1c(C)cc2c3c(N)nc(N)nc3ccc21 [TCMDC-137307]	10.01	–
CN1CCCN(Cc2ccc(-c3cccc(NC(=O)c4ccc(C#N)cc4)c3)cc2)CC1 [TCMDC-132637]	9.146	–
O=C(/C=C/c1ccc(C(F)(F)F)cc1)N1CCC(CCN2CCC(c3c[nH]c4ccccc34)CC2)CC1 [TCMDC-139761]	107.6	–
CC(=O)Nc1ccc(OCCCCN(Cc2ccccc2C(F)(F)F)c2ccc(C#N)c(C(F)(F)F)c2)cc1 [TCMDC-132800]	12.39	–
COc1ccnc(NCCCNCc2cn(S(=O)(=O)c3ccccc3)c3ccccc23)c1 [TCMDC-140380]	99.09	–
COc1cccc(OC)c1-c1ccccc1NC(=O)N1CCCc2cc(C)ccc21 [TCMDC-136199]	-20.26	–

Structure (SMILES)	% Inhibition [%]	% Inhibition (% Inhibition) [%]
CN1CCN(c2ccc(-c3cccc(NC(=O)c4ccc5ccccc5c4)c3)nn2)CC1 [TCMDC-125349]	17.67	–
CCCCCCN1CCC(NCc2ccc(Cl)cc2)CC1 [TCMDC-141666]	71.31	–
NCc1ccc(CNCc2cccc(-c3ccc(-c4nc5ccccc5[nH]4)cc3)c2)cc1 [TCMDC-132815]	106.4	–
CC(C)C(NC(=O)c1c(F)cccc1F)C(=O)Nc1ccc(Cc2nc3ccccc3s2)cc1 (stereo not drawn) [TCMDC-125462]	-3.098	–
C#C[C@H]1O[C@@H](n2cnc3c(Nc4cc(Br)cc(C(F)(F)F)c4)ncnc32)[C@H](O)[C@@H]1O [TCMDC-135185]	10.32	–
CN(C)Cc1ccc(-c2cccc(Nc3nccc(NCC(O)c4ccccc4)n3)c2)cc1 (stereo not drawn) [TCMDC-136467]	95.23	–
COc1ccc(C(=O)Nc2ccc3oc(-c4ccc(C(F)(F)F)cc4)cc3c2)cc1CCCN(C)C [TCMDC-138694]	15.28	–
Fc1cc(Cl)ccc1Nc1ccnc2cc(-c3ccc(CN4CCCCC4)o3)ccc12 [TCMDC-138396]	9.087	–
O=C(Nc1ccc2c(c1)CCN(C1CCC1)CC2)c1ccc(-n2ccnc2)cn1 [TCMDC-135973]	3.666	–
Cc1cc(Cl)ccc1NC(=O)NCCCCCN1CCC(c2c[nH]c3ccccc23)CC1 [TCMDC-139168]	-22.23	–
COc1ccc(CCN(C)CCCCc2ccc(NC(=O)c3cccc4c(=O)c5cc(F)ccc5sc34)cc2)cc1OC [TCMDC-131961]	94.02	–
CC(Cc1ccc(NC(=O)[C@H](C)NCCc2cccc(Cl)c2)cc1)NCCc1cccc(Cl)c1 (stereo partly drawn) [TCMDC-139830]	21.29	–
CCCn1c(Sc2ccc(C#N)c([N+](=O)[O-])c2)nnc1-c1ccc(N(C)C)cc1 [TCMDC-135610]	57.06	–
CCN(CC)CCN(Cc1ccc(-c2ccc(C(F)(F)F)cc2)cc1)C(=O)Cn1c(SCc2ccc(F)c(F)c2F)nc(=O)c2c1CCC2 [TCMDC-141063]	82.6	–
CCNc1cc(C(=O)N[C@@H](Cc2ccccc2)[C@H](O)CNCCCc2ccc(OC)cc2)cc(N2CCCC2=O)c1 [TCMDC-141685]	6.049	–
O=C(Nc1ccc(Cl)cc1)c1cccc2[nH]c(C(F)(F)F)nc12 [TCMDC-141578]	11.96	–
Cc1ccc(C(=O)c2oc3ccc4c(C)cc(=O)oc4c3c2C)cc1 [TCMDC-125583]	-7.355	–
Cc1cccc2nc(-c3ccc(-c4cccc(CN5CCC(CCN6CCCCC6)CC5)c4)s3)[nH]c12.O=C(O)C(F)(F)F [TCMDC-133923]	107.3	–
Cc1ccc2c(=O)cc(CCc3cccc(F)c3F)n(CC(=O)N(Cc3ccc(-c4ccc(C(F)(F)F)cc4)cc3)C3CCN(C(C)C)CC3)c2n1 [TCMDC-141318]	122.6	–
c1ccc(CCNCc2ccc(-c3cccc(CNc4ccc5ncccc5c4)c3)cc2)cc1 [TCMDC-140720]	4.928	–
O=C(Nc1cccc(OC2CCN(Cc3ccccc3)CC2)c1)Nc1cccc([N+](=O)[O-])c1 [TCMDC-139544]	-4.381	–
COc1cc(C(=O)NC2CC(C)(C)NC(C)(C)C2)ccc1-c1cc2cc(Cl)c(Cl)cc2[nH]1 [TCMDC-139693]	-5.047	–

Source: paper PMC4552634, “A New Set of Chemical Starting Points with Plasmodium falciparum Transmission-Blocking Potential for Antimalarial Drug Discovery” (PLoS ONE, 2015)
